Compounds with a hit are over-represented: about 3.1% of the library has one in this group of screens.
MEKK3 PB1 HTS = modulators of MEKK3-MEK5 PB1 binding, primary screen, biochemical, wildtype MEKK3, multiplex bead flow cytometry, Alexa488-MEK5. bead-based flow cytometry, Alexa488-MEK5 binding to MEKK3; actives lie on both sides; 0 = blocked by unlabeled MEK5, 100 = vehicle. binding response (% of control), % at 10 µM. 1.4% of 290,000 active;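 active means binding response more than 3 SD above or below the average of its plate-row segment, actives on both sides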;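 further: Alexa488 bead fluorescence after subtracting the streptavidin-only scavenger bead signal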
UBC13 polyUb = UBC13 polyubiquitin chain formation inhibitors, primary screen, biochemical, TR-FRET, uHTS; inhibition, % at 20 µM; 0.47% of 330,000 active; AID 485273, 2010; in the data active means inhibition above about 45%, passing the limit was not always enough
ATG4B inh = ATG4B protease inhibitors, primary screen, biochemical, fluorescence, uHTS; ATG4B cleavage of LC3-PLA2, NBD-HPC fluorescence, 1 h; inhibition, % at 8.33 µM; 0.51% of 340,000 active; AID 504462, 2011; in the data active means inhibition above about 40%
Target sequence (Q9Y4P1 whole entry, looked up): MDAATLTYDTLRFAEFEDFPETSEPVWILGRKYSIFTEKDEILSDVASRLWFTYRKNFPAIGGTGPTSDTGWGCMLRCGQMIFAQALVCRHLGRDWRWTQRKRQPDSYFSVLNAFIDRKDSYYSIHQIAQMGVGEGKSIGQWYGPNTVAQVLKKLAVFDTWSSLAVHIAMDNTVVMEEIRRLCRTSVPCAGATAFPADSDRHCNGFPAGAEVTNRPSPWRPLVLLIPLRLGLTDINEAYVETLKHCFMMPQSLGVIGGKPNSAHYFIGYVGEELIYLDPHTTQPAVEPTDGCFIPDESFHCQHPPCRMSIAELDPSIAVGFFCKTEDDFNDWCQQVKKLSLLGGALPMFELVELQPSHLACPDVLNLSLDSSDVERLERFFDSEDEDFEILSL
MEKK2mut PB1 HTS = MEK5 binding signal on mutant MEKK2 PB1, primary screen, biochemical, multiplex bead flow cytometry, Alexa488-MEK5. 0.35% of 290,000 active. percent response, % at 10 µM. Alexa488-MEK5 binding to MEKK2 mutant; in the data active means percent response above about 24%, passing the limit was not always enough
MEKK2wt PB1 HTS = modulators of MEK5 binding to wildtype MEKK2, primary screen, biochemical, multiplex bead flow cytometry, Alexa488-MEK5; Mitogen-activated protein kinase kinase kinase 2 (Homo sapiens), Q9Y2U5; Alexa488-MEK5 binding to MEKK2 WT; actives lie on both sides; binding response (% of control), % at 10 µM; 1.1% of 290,000 active; AID 1531, 2009; in the data active means binding response below about 67% or above about 130%
PREPL inhibitor = PREPL enzyme inhibitors, primary screen, biochemical, fluorescence polarization; Prolyl endopeptidase-like (Homo sapiens), Q4J6C6; recombinant PREPL, fluorescence polarization activity-based probe; inhibition, % at 5.96 µM; 0.68% of 320,000 active; in the data active means inhibition above about 43%;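 further: 0% = enzyme with DMSO and 100% = wells lacking enzyme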
MEKK2wt confirm = modulators of MEK5 binding to wildtype MEKK2, confirmation, biochemical, single concentration, multiplex bead flow cytometry; Alexa488-MEK5 binding to MEKK2 WT; actives lie on both sides; 2.4% of 5,900 active; shares compounds with MEKK3 PB1 HTS; binding response (% of control), % at 10 µM; in the data active means binding response below about 16% or above about 210%; inactive means in between
MEKK2mut confirm = mutant MEKK2 PB1-MEK5 binding signal retest – biochemical, single concentration, multiplex bead flow cytometry, confirmation. Alexa488-MEK5 binding to MEKK2 mutant. shares compounds with MEKK3 PB1 HTS. percent response, % at 10 µM. 2% of 5,900 active; in the data active means percent response mostly above about 71%, no sharp cut-off; inactive means mostly below about 38%;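 further: higher means compound restores mutant binding toward wildtype level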
MEKK3 confirm = MEKK3 wild-type PB1 binding to MEK5, inhibitors, confirmation, biochemical, bead multiplex flow cytometry, single concentration, wildtype; shares compounds with MEKK3 PB1 HTS; Alexa488-MEK5 binding to MEKK3; stronger effect = lower value; binding response (% of control), % at 10 µM; 1.8% of 5,900 active; AID 1894, 2009;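 active means binding response below 72% of control, or above a set upper limit, though filed actives all read lower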;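 further: 100% = DMSO only wells and 0% = binding blocked by excess unlabeled MEK5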
Starred values were filed as active, the others as inactive; / = no result given; [ ] = dose if it differs, or a comment.

SMILES	MEKK3 PB1 HTS	UBC13 polyUb	ATG4B inh	MEKK2mut PB1 HTS	MEKK2wt PB1 HTS	PREPL inhibitor	MEKK2wt confirm	MEKK2mut confirm	MEKK3 confirm
Cc1ccc(O)c(CNc2cccc(C)n2)c1	102.0	13.4	-4.0	-1.0	102.0	/	/	/	/
COC(=O)C1=C(C(=O)OC)[C@@H]2N(Cc3ccccc3)c3ccccc3[C@@]23C[C@@H](C(=O)OC)N=C3N1	124.0	12.9	-10.0	3.0	141.0*	14.5	103.0	-3.0	99.0
COc1ccc(-c2noc(CN3CCOCC3)n2)cc1OC	1.0*[inhibitor]	-5.5	1.5	-65.0	0.0*[inhibitor]	0.9	97.0	-6.0	98.0
O=C(O)c1cc(-c2ccc(Cl)s2)nc2ccccc12	97.0	16.9	-13.1	0.0	99.0	0.6	/	/	/
COc1ccc(NC(=O)CS(=O)c2cccc(C(F)(F)F)c2)cc1 (stereo unspecified)	102.0	6.1	5.8	5.0	106.0	-3.3	/	/	/
COc1ccc(CNC(=O)C2CCC(CNS(=O)(=O)c3ccccc3)CC2)cc1 (stereo unspecified)	105.0	-0.5	-6.4	5.0	104.0	2.2	/	/	/
CCN(CC(=O)NC)S(=O)(=O)c1ccc(Br)cc1	109.0	-4.6	-3.9	24.0*	112.0	17.5	101.0	-4.0	98.0
Cc1ccc2nc(N(CCCN(C)C)C(=O)COc3ccc(Cl)cc3)sc2c1	109.0	13.9	-2.8	44.0	180.0*	-76.1	149.0	25.0	100.0
O=C(NCCc1ccccc1)/C(=C\c1ccccc1)NC(=O)c1ccco1	97.0	5.1	-2.4	1.0	98.0	-11.0	/	/	/
CCOc1ccc(Nc2nc(N3CCCCC3)nc(N3CCCCC3)n2)cc1	78.0*[inhibitor]	-12.9	-18.3	-7.0	87.0	-2.5	114.0	11.0	108.0
COc1ccc(Oc2nc(-c3ccccc3)ncc2C(=O)O)cc1	107.0	2.2	-0.9	-3.0	103.0	3.5	/	/	/
COc1ccc(Cn2c(-c3ccc(Br)cc3)c[n+]3ccccc23)cc1	110.0	8.0	4.7	36.0	140.0*	-2.4	118.0	11.0	106.0
CCOc1ccc(-c2cnc(N)n2C)cc1	88.0	8.9	-4.5	-28.0	104.0	-1.9	/	/	/
C[C@H](CO)N1C[C@H](C)[C@H](CN(C)S(C)(=O)=O)Oc2c(cccc2N(C)C)C1=O	/	-11.0	-8.8	/	/	9.9	/	/	/
C#CCOCCOCCOCCNc1nc(N2CCN(C(=O)CCCCCCCCCCNC(=O)[C@H](CO)n3cc(CCCSC)nn3)CC2)nc(N2CCN(C(=O)CCCCCCCCCCNC(=O)[C@@H]([C@H](C)O)n3cc(C)nn3)CC2)n1	/	11.0	/	/	/	7.5	/	/	/
O=C(NCc1n[nH]c(=S)n1-c1ccc(Br)cc1)c1ccc(S(=O)(=O)N2CCOCC2)cc1	103.0	6.4	5.0	4.0	108.0	-4.8	/	/	/

From PubChem BioAssay
